Measured values taken from PubChem BioAssay AID504333 (National Center for Advancing Translational Sciences (NCATS), 2011).
Among all 360,000 compounds or so, about 16,000 (4.4%) were called active. Not shown: some 9% with an inconclusive outcome. The list comes from a sample in which actives are over-represented; it also holds similar structures and randomly drawn compounds. Where a call stands in place of a potency, no number is given. Unmarked numbers belong to inactive results. Calls come from the whole dose curve; as a rule, active = well fitted inhibition curve with a large enough effect; inconclusive = small, poorly fitted or top-dose-only effect; inactive = no such curve, though single readings can be large or run the other way.
Note: nearly all actives have a fitted effect of over 60% in size.
Potency is the fitted concentration of half-maximal effect.

What follows are compounds tested against Bromodomain adjacent to zinc finger domain protein 2B (Homo sapiens) (UniProt Q9UIF8) (assay: qHTS Assay for Inhibitors of BAZ2B). Details: AlphaScreen BAZ2B-H3K14Ac peptide displacement; series mostly up to 114 µM.
Sequence of Bromodomain adjacent to zinc finger domain protein 2B (Homo sapiens) (Q9UIF8 whole entry, looked up, the tested form may be a part): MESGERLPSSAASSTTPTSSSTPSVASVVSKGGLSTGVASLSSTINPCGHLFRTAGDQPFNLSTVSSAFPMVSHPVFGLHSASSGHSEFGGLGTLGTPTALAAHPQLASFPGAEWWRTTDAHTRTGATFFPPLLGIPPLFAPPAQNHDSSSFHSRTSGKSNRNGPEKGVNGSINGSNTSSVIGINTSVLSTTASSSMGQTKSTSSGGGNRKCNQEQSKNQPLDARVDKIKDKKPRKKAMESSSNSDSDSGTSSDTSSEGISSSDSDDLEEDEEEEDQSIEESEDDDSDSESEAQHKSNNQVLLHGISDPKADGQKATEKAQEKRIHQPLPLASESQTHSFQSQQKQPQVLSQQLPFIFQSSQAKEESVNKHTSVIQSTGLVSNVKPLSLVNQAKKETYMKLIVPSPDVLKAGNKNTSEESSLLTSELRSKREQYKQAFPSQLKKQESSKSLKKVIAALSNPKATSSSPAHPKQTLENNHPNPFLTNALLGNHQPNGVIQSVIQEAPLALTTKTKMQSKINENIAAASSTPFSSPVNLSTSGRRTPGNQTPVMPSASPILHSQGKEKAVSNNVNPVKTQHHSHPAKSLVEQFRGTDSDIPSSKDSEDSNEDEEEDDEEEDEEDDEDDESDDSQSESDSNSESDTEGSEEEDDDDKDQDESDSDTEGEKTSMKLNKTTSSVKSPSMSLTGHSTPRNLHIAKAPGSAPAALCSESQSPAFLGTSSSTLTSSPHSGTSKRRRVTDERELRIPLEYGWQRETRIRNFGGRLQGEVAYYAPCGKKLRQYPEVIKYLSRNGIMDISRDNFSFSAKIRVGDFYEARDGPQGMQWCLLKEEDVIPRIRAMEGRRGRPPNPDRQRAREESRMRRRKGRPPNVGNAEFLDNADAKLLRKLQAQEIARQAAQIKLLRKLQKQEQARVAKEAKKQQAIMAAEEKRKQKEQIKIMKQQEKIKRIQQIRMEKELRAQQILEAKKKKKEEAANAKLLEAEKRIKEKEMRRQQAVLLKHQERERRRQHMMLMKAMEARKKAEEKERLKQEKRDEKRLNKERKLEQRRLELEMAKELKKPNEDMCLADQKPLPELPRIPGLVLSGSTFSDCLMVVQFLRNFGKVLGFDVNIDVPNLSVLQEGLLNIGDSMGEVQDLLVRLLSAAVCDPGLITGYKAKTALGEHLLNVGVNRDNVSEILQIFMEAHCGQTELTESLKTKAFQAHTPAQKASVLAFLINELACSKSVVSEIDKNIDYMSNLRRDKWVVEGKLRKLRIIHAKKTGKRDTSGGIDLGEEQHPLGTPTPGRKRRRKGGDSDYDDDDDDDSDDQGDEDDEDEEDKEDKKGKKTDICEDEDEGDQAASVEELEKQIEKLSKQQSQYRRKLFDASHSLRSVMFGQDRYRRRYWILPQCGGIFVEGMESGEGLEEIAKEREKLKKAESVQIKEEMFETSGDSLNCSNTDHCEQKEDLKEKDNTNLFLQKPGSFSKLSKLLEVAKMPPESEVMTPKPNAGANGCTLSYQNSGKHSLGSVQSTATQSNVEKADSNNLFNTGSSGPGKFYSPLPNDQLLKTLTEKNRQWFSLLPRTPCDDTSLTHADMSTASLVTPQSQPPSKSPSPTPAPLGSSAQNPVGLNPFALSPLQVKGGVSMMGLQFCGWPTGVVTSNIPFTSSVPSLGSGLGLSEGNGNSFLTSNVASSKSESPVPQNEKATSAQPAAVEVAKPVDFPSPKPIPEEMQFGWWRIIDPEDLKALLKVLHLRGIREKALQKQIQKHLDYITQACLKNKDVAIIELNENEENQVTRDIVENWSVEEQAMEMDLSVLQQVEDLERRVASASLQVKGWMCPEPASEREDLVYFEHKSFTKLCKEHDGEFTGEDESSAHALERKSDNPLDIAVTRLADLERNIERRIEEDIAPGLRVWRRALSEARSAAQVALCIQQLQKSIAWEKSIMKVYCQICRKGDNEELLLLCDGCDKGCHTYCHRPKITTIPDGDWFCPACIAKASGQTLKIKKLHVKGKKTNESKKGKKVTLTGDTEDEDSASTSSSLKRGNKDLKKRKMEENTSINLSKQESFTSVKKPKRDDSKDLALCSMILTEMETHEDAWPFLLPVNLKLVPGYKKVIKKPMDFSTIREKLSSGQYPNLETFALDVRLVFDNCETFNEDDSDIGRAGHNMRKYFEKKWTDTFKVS
Method in brief: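 AlphaScreen displacement of biotin-H3(5-23)K14Ac peptide (50 nM final) from BAZ2B (50 nM final) in PBS pH 7.4, 0.01% Tween-20; complex preformed 30 min RT, then compounds (top 110 uM) 30 min RT, beads 20 min dark.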
With `CCOC(=O)c1cc(-c2ccccc2)n(CCC(=O)Nc2ccccc2CC)c1C` the Potency was “inactive”. In the case of `CCN(Cc1ccccc1)Cc1c(O)ccc2c(=O)c(-c3ccc(Cl)cc3Cl)coc12`, the Potency is reported as “inactive”. With `CC(=O)Nc1ccc(/C=C/C(=O)c2ccccc2)cc1` the Potency was “inactive”. In the case of `COc1ccc(NC(=O)c2ccc3nc(CCc4ccccc4)oc3c2)c(OC)c1`, the Potency is reported as “inactive”. In the case of `CC(O)CN(Cc1ccc(Cl)cc1)CC(C)O` (stereo not given), the Potency is reported as 56.2 µM (active). In the case of `Nc1nc(NCCCN2CCOCC2)nc(Nc2ccccc2)c1[N+](=O)[O-]`, the Potency is reported as “inactive”. `N/C(=N\OC(=O)Cc1ccccc1[N+](=O)[O-])c1ccc(Br)cc1` was tested, and the Potency was “inactive”. With `O=C(CSc1ncc(S(=O)(=O)c2ccc(Br)cc2)c(=O)[nH]1)Nc1ccc2c(c1)OCCO2` the Potency was “inactive”. In the case of `O=C(CC(c1cccs1)N1Cc2ccccc2C1=O)Nc1ccc(F)c(F)c1` (stereo not given), the Potency is reported as “inactive”. For `CCOC(=O)N1CCc2c(sc3c2c(=O)n(Cc2ccccc2)c(=O)n3CC(=O)Nc2cccc(C)c2)C1`, the Potency was “inactive”. In the case of `Cc1ccc(CCNC(=O)c2ccc3c(c2)nc2n3CCC(C)C2)cc1` (stereo not given), the Potency is reported as “inactive”. In the case of `COc1ccc(C(F)(F)F)cc1NC(=O)c1sc2nc(-c3cccs3)ccc2c1N`, the Potency is reported as “inactive”. In the case of `Brc1ccccc1C1Nc2cccc3cccc(c23)N1`, the Potency is reported as 44.7 µM (active). With `COc1ccc(N=C(C)c2sc3ccccc3c2O)cc1` the Potency was “inactive”. In the case of `COc1ccc(-c2nc(CN3CCN(c4ncccn4)CC3)c(C)o2)cc1C`, the Potency is reported as “inactive”. With `C/C(=N\N1CCN(Cc2ccc(C)cc2)CC1)c1ccco1` the Potency was “inactive”. In the case of `Cc1ccccc1CNC(=O)CCCn1nc(C)c2sc3ccccc3c2c1=O`, the Potency is reported as “inactive”. For `O=C(c1cc2c(s1)CCC2)N1CCN(c2ccccc2)CC1`, the Potency was 56.2 µM (active). In the case of `O=C(C1=C(O)C(=O)N(CCOCCO)C1c1ccccn1)c1cccs1` (stereo not given), the Potency is reported as 50.1 µM (active). In the case of `CCOC(=O)CSC1=Nc2ccccc2C2=NC(CCC(=O)NCc3ccc(F)cc3)C(=O)N12` (stereo not given), the Potency is reported as “inactive”. For `CCOC(=O)Cn1c(=O)n(-c2ccccc2OC)c2nc(-c3cccc(F)c3)nc(C(N)=O)c21`, the Potency was “inactive”. `Clc1cccc(-c2nc3nc4ccccc4nc3n2Cc2ccco2)c1` was tested, and the Potency was “inactive”. For `COc1ccccc1C(=O)N1CCN=C1SCc1cccnc1`, the Potency was “inactive”. `CCC1=Nc2cc(C(=O)NCC(C)c3ccccc3)ccc2Sc2ccc(C)cc21` (stereo not given) was tested, and the Potency was “inactive”. In the case of `COc1cccc(NC(=O)CN(C)C(=O)/C=C/c2cn(-c3ccccc3)nc2-c2cccs2)c1`, the Potency is reported as “inactive”. For `CSc1c(SCc2ccccc2)cnn(Cc2ccccc2)c1=O`, the Potency was “inactive”. `COc1ccc(OC)c2sc(N3CCN(C(=O)C4COc5ccccc5O4)CC3)nc12` (stereo not given) was tested, and the Potency was “inactive”. `CCOC(=O)c1cccc(NC(=O)Cn2cnc3nc4c(cc3c2=O)CCCC4)c1` was tested, and the Potency was “inactive”. `Cc1c(C(=O)NCc2ccccc2Br)oc2ccc3c(c12)C(=O)CC(C)(C)O3` was tested, and the Potency was “inactive”. With `O=C(NCCc1c[nH]c2ccccc12)c1cccc(Br)c1` the Potency was “inactive”. `COCCCn1c(Cc2csc(Nc3cccc(Cl)c3)n2)nnc1SCC(=O)OC1CCCCC1` was tested, and the Potency was 39.8 µM (active). In the case of `COc1ccc2cc(CNc3ccc(OC)c(OC)c3)c(=O)n(CC(=O)Nc3ccccc3F)c2c1`, the Potency is reported as “inactive”. `CCCNC(=O)c1ccc(Cn2c(SCC(N)=O)nc3ccccc3c2=O)cc1` was tested, and the Potency was “inactive”. In the case of `Oc1c(C(c2ccccc2Cl)N2CCOCC2)sc2nc(-c3ccco3)nn12` (stereo not given), the Potency is reported as “inactive”. In the case of `COc1ccccc1CN1CCN(Cc2cc(OC)c(OC)cc2OC)CC1`, the Potency is reported as 50.1 µM (active). In the case of `CCc1ccccc1N1C(=O)CN(S(=O)(=O)CC)CC1(C)C(=O)NC1CCCCC1` (stereo not given), the Potency is reported as “inactive”. `CCN(CC)c1ccc(NC(=O)CN2CCN(CC(=O)Nc3ccc(Cl)cc3)CC2)cc1` was tested, and the Potency was 20 µM (active). `CCCn1c(NC(=O)C23CC4CC(CC(O)(C4)C2)C3)nc2ccccc21` was tested, and the Potency was “inactive”. For `O=C(Nc1nc(-c2cccnc2)cs1)c1ccccc1F`, the Potency was “inactive”. With `Cn1c(=O)c2c(nc(SCC(=O)Nc3ccc(F)cc3)n2Cc2ccc(Cl)cc2)n(C)c1=O` the Potency was “inactive”. With `CCc1cccc(-n2nnc(-c3nsc(NC(=O)c4ccc(C)cc4)n3)c2C)c1` the Potency was “inactive”. In the case of `Cn1c(C(=O)N2CCCC(C(=O)NCc3ccccc3)C2)cc2sccc21` (stereo not given), the Potency is reported as “inactive”. With `COc1ccc(N2CCN(c3ccc([N+](=O)[O-])cc3Cl)CC2)cc1` the Potency was 10 µM (active). In the case of `O/N=C1\CC2(Cc3nonc31)OCCO2`, the Potency is reported as “inactive”. `C#CCOCCOCCOCCNc1nc(N2CCN(C(=O)[C@H](CCC(=O)O)n3cc(C(N)CO)nn3)CC2)nc(N2CCN(C(=O)[C@H](CCCCN)n3cc(C(N)CC(C)C)nn3)CC2)n1` (stereo not given in full) was tested, and the Potency was 44.7 µM (active). For `CC(=O)c1c(C)n(-c2ccc(N(C)C)cc2)c2ccc(OCC(N)=O)cc12`, the Potency was 50.1 µM (active). With `COc1cccc(NC(=O)C2C(c3ccccc3)C2(Cl)Cl)c1` (stereo not given) the Potency was “inactive”. `Cc1cc(/C=C2/NC(=O)NC2=O)c(C)n1-c1cccnc1` was tested, and the Potency was “inactive”. With `Oc1cccc(/C=N/Nc2ccc(Cl)nn2)c1O` the Potency was 8.91 µM (active). For `COc1cccc(NC(=O)NCCN2CCCCC2)c1`, the Potency was “inactive”. For `CCOC(=O)c1scc(-c2ccccc2)c1S(=O)(=O)Nc1ccccc1F`, the Potency was “inactive”. In the case of `COc1ccccc1CNC(=O)NCc1noc2ccc(C)cc12`, the Potency is reported as “inactive”. `Cc1ccc2c(=O)c(C(=O)c3ccc(Cl)cc3)cn(CC(=O)NC3CCCCC3)c2n1` was tested, and the Potency was “inactive”. `O=C(Cc1ccc([N+](=O)[O-])cc1)N/N=C/c1ccco1` was tested, and the Potency was “inactive”. In the case of `Cc1cc(C)cc(-n2ccnc2SCC(=O)Nc2nc3ccccc3s2)c1`, the Potency is reported as “inactive”. In the case of `Cc1ccc(C2CCN(C(=O)c3cnn(-c4ccccc4Cl)c3C3CCN(C(=O)OC(C)(C)C)CC3)C2)cc1` (stereo not given), the Potency is reported as “inactive”. In the case of `COc1ccc(-c2onc(C)c2C)cc1S(=O)(=O)NCC1CCN(Cc2cccc(F)c2)CC1`, the Potency is reported as “inactive”. In the case of `Cc1nnc(SCC(=O)Nn2cnnc2)s1`, the Potency is reported as “inactive”. With `O=C(Nc1ccccc1)c1ccco1` the Potency was “inactive”. With `O=C(Nc1ccc2nc(SCC(=O)N3CCc4ccccc43)sc2c1)c1ccccc1F` the Potency was “inactive”. For `COc1ccc(NC(C)=O)cc1NC(=O)CN1CCN(c2ccc(F)cc2)CC1`, the Potency was “inactive”. In the case of `O=C(CSc1nc2c(c(=O)[nH]1)CN(Cc1ccc3c(c1)OCO3)CC2)Nc1cc(F)ccc1F`, the Potency is reported as “inactive”. `CCN1CCc2nc3sc(C(=O)Nc4ccccc4OC(F)(F)F)c(N)c3cc2C1` was tested, and the Potency was “inactive”. `CN(C(=O)CSc1nnc(NC(=O)Nc2ccccc2)s1)c1ccccc1` was tested, and the Potency was “inactive”. With `Cc1ccc(/C=C2/SC(=S)N(CCC(=O)NCCCN3CCOCC3)C2=O)cc1` the Potency was “inactive”. For `CCN(CC)c1ccc(NC(=O)Cn2nc3c(cc2=O)CCCC3)c(C)c1`, the Potency was “inactive”. With `Cc1ccc(NC(=O)c2cc(S(=O)(=O)NCCC3=CCCCC3)ccc2F)cc1C` the Potency was “inactive”. In the case of `CCN(CC)C(=O)CSc1nc2cc3c(cc2c(=O)n1CCCC(=O)NCc1ccc2c(c1)OCO2)OCO3`, the Potency is reported as “inactive”. In the case of `CCOc1ccc(NCCC(=O)c2ccc3c(c2)OCO3)cc1`, the Potency is reported as 39.8 µM (active). With `Cc1cccn2c(=O)c(C(=O)NC(C)c3ccccc3)cnc12` (stereo not given) the Potency was “inactive”. `Cc1oc2ccc(O)c(CN3CCCCC3)c2c1C(=O)Nc1cccc(C(F)(F)F)c1` was tested, and the Potency was “inactive”. With `Fc1ccc(Br)cc1/C=N/n1cnnc1` the Potency was “inactive”. In the case of `COc1ccc(NC(=O)c2cnc(NS(=O)(=O)c3ccccc3)nc2)cc1`, the Potency is reported as “inactive”. In the case of `COc1cc(Nc2nc(-c3ccc(OC)c(OC)c3)nc3ccccc23)cc(OC)c1`, the Potency is reported as “inactive”. `Cc1cc(-c2ccccc2)n2nc(-c3ccccc3)cc2n1` was tested, and the Potency was “inactive”. `O=C(CC1N=C2c3ccccc3N=C(SCc3ccccc3Cl)N2C1=O)NCc1ccco1` (stereo not given) was tested, and the Potency was 50.1 µM (active). For `Cc1cccc(N(C)C(=O)CS(=O)(=O)c2cccc3nsnc23)c1`, the Potency was “inactive”. In the case of `Oc1ccc(Br)cc1/C=N/Nc1ccccn1`, the Potency is reported as 31.6 µM (active). With `COc1cc(/C=N/NC(=O)c2ccoc2C)ccc1OCCN1CCCCC1` the Potency was “inactive”. For `COc1ccc(CCNC(=O)Cn2c(=O)cc(C(F)(F)F)c3c(C)nn(C)c32)c(OC)c1`, the Potency was “inactive”. `Cc1c(C(=O)Nc2ccccn2)oc2ccc(Br)cc12` was tested, and the Potency was “inactive”. With `CN(C)/N=C/c1cc(Cl)cc([N+](=O)[O-])c1O` the Potency was 44.7 µM (active). `Cc1cccc(NC(=O)c2cc3c(C)nn(-c4ccccc4)c3s2)c1` was tested, and the Potency was “inactive”. `N#Cc1c(NC(=O)CSc2nc3ccccc3c(=O)n2Cc2ccco2)sc2c1CCCC2` was tested, and the Potency was “inactive”. With `Oc1c(C(c2ccccn2)N2CCOCC2)ccc2cccnc12` (stereo not given) the Potency was 3.16 µM (active). With `COc1ccc(/C=C2\SC(=O)N(CCC(=O)NC3CCS(=O)(=O)C3)C2=O)cc1` (stereo not given) the Potency was “inactive”. `COc1ccc(S(=O)(=O)NCC(c2ccc(C)cc2)N2CCN(C)CC2)cc1OC` (stereo not given) was tested, and the Potency was “inactive”. For `CCC(Sc1nc2n[nH]c(C)c2c(=N)n1-c1ccccc1Cl)C(=O)N(CC)CC` (stereo not given), the Potency was “inactive”. `Cn1c(=O)c(=O)n(C)c2cc(NC(=O)c3ccccc3Br)ccc21` was tested, and the Potency was “inactive”. In the case of `CCOc1ccccc1CNC(=O)Nc1cn(CC(C)C)c(=O)c2ccccc12`, the activity change, negative = inhibition is reported as -2.98% [at 57.1 µM]. In the case of `CCOc1ccccc1NC(=O)Cn1c(=O)n(Cc2ccco2)c(=O)c2sc3ccccc3c21`, the Potency is reported as “inactive”. In the case of `Cc1cc(C)cc(-n2c(SCC(=O)NCC3CCCO3)nc3c([nH]c4ccccc43)c2=O)c1` (stereo not given), the Potency is reported as “inactive”. With `CCC(=O)Nc1cccc(C(=O)OCc2cc(=O)n3nc(CC)sc3n2)c1` the Potency was “inactive”. In the case of `COc1cccc(C(=O)NC2=NC(c3ccc(N(C)C)cc3)CC(=O)N2)c1` (stereo not given), the Potency is reported as “inactive”. In the case of `N/C(=N\OC(=O)Cc1ccc([N+](=O)[O-])cc1)c1ccccn1`, the Potency is reported as 50.1 µM (active). For `COc1ccccc1OCC(O)CN1CCOCC1` (stereo not given), the Potency was “inactive”. In the case of `CCC(=O)N1CCc2cc(CNS(=O)(=O)c3ccc(Br)s3)ccc21`, the Potency is reported as “inactive”. In the case of `COc1ccc(CNC(=O)CCc2c(C)nn(-c3ccc(N4CCCC4)nn3)c2C)cc1`, the Potency is reported as 79.4 µM (active). With `CCC(=O)N1CCc2cc(Br)cc(S(=O)(=O)Nc3ccc(C)cc3C)c21` the Potency was “inactive”. In the case of `CCCCn1cc(S(=O)(=O)c2ccc(OCC)cc2)c(=O)c2cc(OC)c(OC)cc21`, the Potency is reported as “inactive”.
